The source made the active and inactive calls.
Assays:
[1] = target: Albumin (Bos taurus) (UniProt P02769); assay: bovine serum albumin binders on microarray, profiling panel, artefact control for SMM control protein annotation, biochemical, small-molecule microarray, Alexa647 label, 635/667 nm fluorescence (AID 1118); settings: BSA-A647 binding, fluorescence 635 nm, higher = more signal;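 also: score merges 667 nm emission intensity and signal-to-noise per printed compound spot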
[2] = small-molecule microarray binders of probe aXIP, primary screen, biochemical, NeuroSMM set, 635/667 nm fluorescence (AID 1119); settings: higher = more signal, called active from +8 up or from −8 down;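 also: probe is the protein aXip251-270 applied at 1 µg/mL to compound-printed slides; binding of probe to printed compounds measured as 667 nm fluorescence plus signal to noise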
[3] = small-molecule binders of probe aNOTCH3, primary screen, biochemical, small-molecule microarray, 635/667 nm fluorescence (AID 1120); settings: higher = more signal;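 also: probe is a biotin-tagged antibody raised against NOTCH3 rather than NOTCH3 protein; score merges spot fluorescence near 667 nm with spot signal to noise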
[4] = small-molecule binders of probe aNOTCH2, primary screen, biochemical, small-molecule microarray, 635/667 nm fluorescence (AID 1121); settings: higher = more signal;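 also: score merges feature fluorescence read at 667 nm with its signal to noise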
[5] = target: Carbonic anhydrase 2 (Homo sapiens) (UniProt P00918); assay: CAII small-molecule binders, profiling panel, biochemical, small-molecule microarray, Alexa647-labelled CAII (AID 1122); settings: CAII-A647 binding fluorescence, higher = more signal
[6] = COS7 lysate on small-molecule microarray, probe aHis, 635 nm (AID 1123); settings: COS7 cell lysate, fluorescence, higher = more signal;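 also: z-score combines 667nm fluorescence intensity with signal-to-noise per printed compound spot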
[7] = compound binding in COS7 lysate, probe aLAP1, primary screen, cell lysate, small-molecule microarray (AID 1124); settings: probe aLAP1, fluorescence, higher = more signal;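 also: lysate comes from COS7 cells expressing LAP1 and is applied at 0.3 µg/mL; score merges spot fluorescence near 667 nm with signal-to-noise over triplicate slides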
[8] = system: Sam68 (KHDRBS1); assay: Sam68 small-molecule binders, primary screen, biochemical, small-molecule microarray, 635 nm fluorescence (AID 1125); settings: small-molecule microarray binding, higher = more signal;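 also: score merges 667 nm channel intensity with signal to noise over triplicate slides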
[9] = system: Chordin-like protein 2 (CHRDL2); assay: CHRDL2 small-molecule binders, primary screen, biochemical, small-molecule microarray, 635 nm fluorescence (AID 1126); settings: small-molecule microarray binding, fluorescence 635 nm; higher = more signal;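 also: printed compound slides probed with Chrdl2 protein at 4 µg/mL for 1 h at 4 C; score merges 667 nm emission intensity with signal to noise over three replicate slides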
[10] = target: Concanavalin-A (Canavalia ensiformis) (UniProt P02866); assay: ConA small-molecule binders, primary screen, artefact control for SMM control protein annotation, biochemical, small-molecule microarray, Alexa647 label, 635 nm (AID 1127); settings: ConA-A647 binding fluorescence, higher = more signal;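 also: z combines 667 nm emission intensity with signal-to-noise across three replicate slides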
Concanavalin-A (Canavalia ensiformis), sequence (P02866 whole entry, looked up): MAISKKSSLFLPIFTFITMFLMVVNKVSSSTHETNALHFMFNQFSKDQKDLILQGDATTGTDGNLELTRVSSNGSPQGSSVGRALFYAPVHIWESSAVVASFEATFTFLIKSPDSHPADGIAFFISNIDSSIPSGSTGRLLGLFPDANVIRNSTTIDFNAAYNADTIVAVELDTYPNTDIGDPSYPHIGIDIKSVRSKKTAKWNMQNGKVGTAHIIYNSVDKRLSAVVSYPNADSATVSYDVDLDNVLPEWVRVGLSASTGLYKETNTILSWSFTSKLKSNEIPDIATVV

[11] = anti-His antibody binders, primary screen, artefact control for SMM control protein annotation, biochemical, small-molecule microarray, 635 nm fluorescence (AID 1128); settings: anti-His Alexa647 antibody binding, higher = more signal;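 also: score merges feature fluorescence with signal-to-noise for each printed compound spot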
[12] = system: Human papillomavirus type 1a E7 protein (residues 1-88); assay: HPV1a E7 small-molecule binders, primary screen, biochemical, small-molecule microarray, residues 1-88, 635 nm (AID 1129); settings: small-molecule microarray binding, fluorescence 635 nm; higher = more signal
[13] = target: Focal adhesion kinase 1 (Homo sapiens) (UniProt Q05397); assay: small-molecule microarray binders of FAK, primary screen, biochemical, 635/667 nm fluorescence, BSA, DTT (AID 1130); settings: PTK2 binding, 635 nm fluorescence, higher = more signal;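 also: composite of spot emission at 667 nm and signal to noise over triplicate slides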
Focal adhesion kinase 1 (Homo sapiens), sequence (Q05397 whole entry, looked up): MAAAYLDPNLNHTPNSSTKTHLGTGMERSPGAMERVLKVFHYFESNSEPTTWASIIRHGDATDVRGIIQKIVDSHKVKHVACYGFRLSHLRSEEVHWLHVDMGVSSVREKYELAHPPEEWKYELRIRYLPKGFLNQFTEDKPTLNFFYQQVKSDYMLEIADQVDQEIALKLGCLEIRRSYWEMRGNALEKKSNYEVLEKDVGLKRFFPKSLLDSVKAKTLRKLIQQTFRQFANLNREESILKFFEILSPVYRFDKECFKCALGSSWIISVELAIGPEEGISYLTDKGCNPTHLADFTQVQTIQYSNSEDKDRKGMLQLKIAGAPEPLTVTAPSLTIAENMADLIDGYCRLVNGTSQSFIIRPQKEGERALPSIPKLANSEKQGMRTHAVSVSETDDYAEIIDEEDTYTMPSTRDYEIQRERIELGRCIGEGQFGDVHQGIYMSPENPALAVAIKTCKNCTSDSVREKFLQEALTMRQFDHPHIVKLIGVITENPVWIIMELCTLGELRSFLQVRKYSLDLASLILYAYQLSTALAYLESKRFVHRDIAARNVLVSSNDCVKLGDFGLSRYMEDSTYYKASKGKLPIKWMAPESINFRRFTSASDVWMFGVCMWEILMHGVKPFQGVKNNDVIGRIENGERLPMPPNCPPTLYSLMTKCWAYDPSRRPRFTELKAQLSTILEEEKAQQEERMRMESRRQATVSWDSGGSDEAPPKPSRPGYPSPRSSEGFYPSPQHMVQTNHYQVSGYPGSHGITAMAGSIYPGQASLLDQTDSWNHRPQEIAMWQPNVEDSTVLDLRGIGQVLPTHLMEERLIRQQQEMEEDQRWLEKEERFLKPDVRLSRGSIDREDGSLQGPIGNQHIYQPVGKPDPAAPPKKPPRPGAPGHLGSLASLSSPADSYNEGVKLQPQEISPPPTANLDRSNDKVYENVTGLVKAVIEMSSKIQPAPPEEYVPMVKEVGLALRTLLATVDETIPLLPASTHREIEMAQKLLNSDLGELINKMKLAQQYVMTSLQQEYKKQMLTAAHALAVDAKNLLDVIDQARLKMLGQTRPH

[14] = system: Fibrinogen (Alexa647-labelled); assay: fibrinogen binders on compound microarrays, profiling panel, artefact control for SMM control-protein annotation, biochemical, small-molecule microarray, 635/667 nm fluorescence (AID 1131); settings: fibrinogen-A647 binding fluorescence, higher = more signal;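 also: z-score merges 667 nm fluorescence with per-spot signal-to-noise over triplicate slides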
[15] = target: Follistatin (Homo sapiens) (UniProt P19883); assay: follistatin binders on small-molecule microarrays, primary screen, biochemical, small-molecule microarray, 635/667 nm fluorescence (AID 1132); settings: FST binding, 635 nm fluorescence, higher = more signal
Follistatin (Homo sapiens), sequence (P19883 whole entry, looked up): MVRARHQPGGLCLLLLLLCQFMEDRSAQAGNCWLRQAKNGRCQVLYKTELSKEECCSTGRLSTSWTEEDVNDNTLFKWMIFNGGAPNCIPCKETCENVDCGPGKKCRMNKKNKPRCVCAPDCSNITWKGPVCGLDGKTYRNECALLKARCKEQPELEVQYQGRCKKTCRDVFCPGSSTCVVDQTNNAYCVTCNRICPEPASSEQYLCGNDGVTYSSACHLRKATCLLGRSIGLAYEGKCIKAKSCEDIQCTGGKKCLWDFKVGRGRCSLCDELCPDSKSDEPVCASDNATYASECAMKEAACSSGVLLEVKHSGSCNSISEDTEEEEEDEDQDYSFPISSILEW

[16] = target: Fibroblast growth factor 2 (Homo sapiens) (UniProt P09038); assay: FGF2 binders on small-molecule microarrays, primary screen, biochemical, small-molecule microarray, 635/667 nm fluorescence (AID 1133); settings: small-molecule microarray binding, FGF2, fluorescence 635/667; higher = more signal
Fibroblast growth factor 2 (Homo sapiens), sequence (P09038 whole entry, looked up): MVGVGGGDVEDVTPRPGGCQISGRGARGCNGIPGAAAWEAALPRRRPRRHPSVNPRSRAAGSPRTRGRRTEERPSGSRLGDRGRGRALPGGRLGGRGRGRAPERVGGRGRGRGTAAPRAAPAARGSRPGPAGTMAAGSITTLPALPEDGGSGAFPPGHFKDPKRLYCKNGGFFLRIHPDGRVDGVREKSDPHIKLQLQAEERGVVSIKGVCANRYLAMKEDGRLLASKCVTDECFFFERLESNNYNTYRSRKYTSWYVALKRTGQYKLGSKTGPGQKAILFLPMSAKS

[17] = mitochondrial membrane potential change in A549 cells, profiling panel, cell-based, JC-1 fluorescence, basal, 24 h, 100 nL (AID 1138); settings: higher = more signal;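 also: A549 lung adenocarcinoma cells under basal conditions with no added stimulus; test concentration not given here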
[18] = system: Lefty1; assay: Lefty1 binders on small-molecule microarrays, primary screen, biochemical, small-molecule microarray, 635/667 nm fluorescence (AID 1139); settings: small-molecule microarray binding, fluorescence 635/667; higher = more signal
[19] = system: wheat germ agglutinin (Triticum aestivum), Alexa647-labelled; assay: wheat germ agglutinin binders on compound microarrays, profiling panel, artefact control for SMM control-protein annotation, biochemical, small-molecule microarray, 635/667 nm fluorescence (AID 1140); settings: WGA-A647 binding, 635 nm fluorescence, higher = more signal;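 also: score merges 667 nm feature emission with signal to noise over triplicate slides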
[20] = target: Luciferin 4-monooxygenase (Photinus pyralis) (UniProt P08659); assay: firefly luciferase enzyme inhibitors, primary screen, biochemical, luminescence, purified enzyme, 2006 set (AID 1141); settings: SteadyGlo luminescence, 30 min, higher = more signal, called active from +8 up or from −8 down;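 also: cell-free assay with purified firefly luciferase at 100 ng per well in PBS; test concentration not given here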
Luciferin 4-monooxygenase (Photinus pyralis), sequence (P08659 whole entry, looked up): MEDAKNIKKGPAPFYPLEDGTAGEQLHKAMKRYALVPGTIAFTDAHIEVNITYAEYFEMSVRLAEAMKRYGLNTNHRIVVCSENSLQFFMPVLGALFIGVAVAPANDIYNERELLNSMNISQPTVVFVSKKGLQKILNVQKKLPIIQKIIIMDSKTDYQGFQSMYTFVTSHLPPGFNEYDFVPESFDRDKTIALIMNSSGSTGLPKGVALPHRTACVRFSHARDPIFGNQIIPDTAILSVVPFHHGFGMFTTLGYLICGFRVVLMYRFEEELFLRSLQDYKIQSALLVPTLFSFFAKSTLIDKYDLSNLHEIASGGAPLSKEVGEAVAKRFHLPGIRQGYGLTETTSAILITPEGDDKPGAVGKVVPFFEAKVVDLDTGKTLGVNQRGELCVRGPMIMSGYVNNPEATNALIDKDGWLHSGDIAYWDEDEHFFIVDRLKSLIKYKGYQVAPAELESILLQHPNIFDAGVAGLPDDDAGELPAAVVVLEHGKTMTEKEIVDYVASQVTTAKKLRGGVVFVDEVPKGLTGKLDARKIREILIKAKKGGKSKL

Albumin (Bos taurus), sequence (P02769 whole entry, looked up): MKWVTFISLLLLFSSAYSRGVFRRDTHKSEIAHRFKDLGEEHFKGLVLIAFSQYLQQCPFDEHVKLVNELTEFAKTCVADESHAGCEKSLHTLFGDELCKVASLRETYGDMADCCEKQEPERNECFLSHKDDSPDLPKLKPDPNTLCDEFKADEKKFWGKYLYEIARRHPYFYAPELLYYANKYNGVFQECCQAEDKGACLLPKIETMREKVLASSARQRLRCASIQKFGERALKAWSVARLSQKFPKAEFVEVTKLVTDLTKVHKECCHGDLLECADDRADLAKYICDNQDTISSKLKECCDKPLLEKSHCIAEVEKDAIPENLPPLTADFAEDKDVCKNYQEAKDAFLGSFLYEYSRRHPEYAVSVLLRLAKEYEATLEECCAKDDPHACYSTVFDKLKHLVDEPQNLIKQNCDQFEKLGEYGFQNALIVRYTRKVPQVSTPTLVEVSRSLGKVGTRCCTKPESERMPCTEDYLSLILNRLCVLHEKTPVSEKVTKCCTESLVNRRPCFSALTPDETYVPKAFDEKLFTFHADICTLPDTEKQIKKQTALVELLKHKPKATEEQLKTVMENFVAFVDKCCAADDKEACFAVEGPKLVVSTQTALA

Compound | composite z-score [1] | composite Z-score [2] | composite z-score [3] | composite z-score [4] | composite z-score [5] | composite z-score [6] | composite z-score [7] | composite z-score [8] | composite z-score [9] | composite z-score [10] | composite z-score [11] | composite z-score [12] | composite z-score [13] | composite z-score [14] | composite z-score [15] | composite z-score [16] | z-score [17] | composite z-score [18] | composite z-score [19] | z-score [20]
O=C1O[C@@H](c2ccccc2)[C@@H](c2ccccc2)N2[C@@H](c3ccccc3OCCO)[C@]3(C(=O)Nc4ccccc43)[C@@H](C(=O)NC[C@H](O)c3ccccc3)[C@H]12 | 0.641 | -0.0662 (inactive) | -0.213 | -0.14 | 0.586 | 1.32 | 0.487 | 0.9 | -1.15 | 0.196 | -0.27 | 1.19 | 0.682 | -0.0424 | -0.185 | -0.452 | 0.171 | -0.373 | -0.545 | 0.0121 (inactive)
COc1cc2c(cc1OC)CN(C(=O)[C@H]1[C@@H]3C(=O)O[C@@H](c4ccccc4)[C@@H](c4ccccc4)N3[C@@H](c3ccc(OCCO)cc3)[C@]13C(=O)Nc1ccc(C#CCCO)cc13)CC2 | 0.592 | 0.524 (inactive) | 0.0418 | 0.0292 | 0.434 | 2.2 | 1.25 | 1.29 | 0.0602 | 1.11 | 1.43 | 1.22 | 0.541 | 0.939 | 1.35 | 0.742 | -0.96 | 1.14 | 1.01 | 0.268 (inactive)
O=C1O[C@@H](c2ccccc2)[C@@H](c2ccccc2)N2[C@@H](c3ccc(O)cc3)[C@]3(C(=O)Nc4ccc(C#CCCO)cc43)[C@@H](C(=O)Nc3nc4ccccc4s3)[C@H]12 | 0.827 | -0.0011 (inactive) | -0.0265 | -0.115 | 0.507 | 0.999 | 0.887 | 1.29 | -0.0623 | 0.616 | 0.709 | 1.23 | 0.31 | 0.682 | 1.25 | 1.01 | -2.38 | 0.531 | 0.552 | -0.155 (inactive)
CC(C)CN1C(=O)[C@@]2(c3ccc([N+](=O)[O-])cc3)CC(=O)N(CC34CC5CC(CC(C5)C3)C4)[C@@H]2c2ccc(CO)cc21 | 0.291 | -0.585 (inactive) | -0.0016 | -0.189 | 0.411 | 0.0815 | -0.0349 | -0.772 | -1.52 | 0.436 | 2.34 | -0.636 | -0.253 | 0.233 | -1.16 | -1.14 | -0.422 | -0.969 | -0.323 | 0.0209 (inactive)
Cc1ccc(S[C@]2(C(=O)NCC(C)C)CC(=O)N(Cc3ccccc3Cl)[C@@H]2c2ccc(CO)cc2I)cc1 | -0.253 | 0.0894 (inactive) | -0.179 | -0.127 | 0.763 | 0.363 | 0.142 | 0.245 | -0.332 | -0.395 | 0.231 | 0.132 | -0.47 | 0.137 | -0.142 | -0.131 | -0.204 | -0.7 | 0.231 | 0.272 (inactive)
CC=CC(O)C1C=CC2C(=O)N(c3ccccc3)C(=O)C2N1Nc1ccccc1 (stereo not given) | 0.867 | 0.454 (inactive) | 0.291 | 0.121 | 0.681 | 2.57 | 0.243 | 1.29 | 0.25 | 1.19 | 2.25 | 1.25 | 0.981 | 0.915 | 1.2 | 0.915 | 0.714 | 0.493 | 1.15 | -2.22 (inactive)
COc1ccc([Si](C)(C)[C@H]2[C@H](CCn3cc(CCO)nn3)O[C@@]3(C(=O)N(Cc4ccc(N5C(=O)c6cccc7cccc5c67)cc4)c4ccccc43)[C@@H]2C)cc1 | 0.627 | -0.777 (inactive) | 0.0996 | -0.14 | 0.345 | 1.04 | 0.303 | 1.29 | 0.628 | 0.962 | 1.12 | 1.2 | 0.379 | 0.431 | 1.23 | 0.949 | -0.932 | 1.31 | 0.578 | 0.303 (inactive)
CN(C)C(=O)[C@]1(CCC(=O)OC(C)(C)C)N=C(c2ccc(OCCCO)cc2)O[C@@H]1c1ccccc1 | 0.383 | 0.666 (inactive) | 0.116 | -0.0308 | 0.469 | 3.06 | 0.264 | 0.374 | -0.792 | 0.34 | 2.57 | 1.27 | 0.712 | 0.97 | 0.562 | 0.399 | 1.58 | -0.781 | 0.448 | -1.41 (inactive)
CC(C)C(=C=CC[C@H](O)c1ccc(OCCO)cc1)C[C@H](O)c1cc(Cl)cc(Cl)c1O | 0.584 | 0.32 (inactive) | 0.232 | -0.0533 | 0.542 | 0.644 | 0.147 | 1.26 | 0.243 | 1.07 | 2.46 | 1.09 | -0.0133 | 0.134 | 0.996 | 1.09 | 1.78 | 1.22 | 0.539 | -1.78 (inactive)
COc1ccc([Si](C)(C)[C@@H]2[C@@H](CC(=O)N3CCC[C@H]3CO)O[C@]3(C(=O)N(Cc4ccc(N5C(=O)c6cccc7cccc5c67)cc4)c4ccccc43)[C@H]2C)cc1 | -0.647 | 0.296 (inactive) | 0.0996 | -0.148 | 0.447 | 1.77 | 0.323 | 1.29 | 1.3 | 0.892 | 1.96 | 1.2 | 0.566 | 0.759 | 1.1 | 1.54 | -0.438 | 1.2 | 0.719 | 0.508 (inactive)
CC(C)(C)OC(=O)CC[C@]1(C(=O)NCCN2CCOCC2)N=C(c2ccc(OCCCO)cc2)O[C@H]1c1ccccc1 | 0.824 | -0.985 (inactive) | 0.0636 | -0.075 | 0.745 | 2.28 | -0.657 | 0.218 | -1.21 | 1.16 | 2.21 | 0.358 | 0.75 | 0.955 | -0.0269 | -0.397 | 1.21 | -0.964 | 0.391 | -1.16 (inactive)
